Records with an inconclusive call do not appear. Activity calls are given as the source filed them. Unless noted, the call rests on the fitted dose curve; in most records, active means well fitted curve in the direction sought with a large enough effect in the repeat runs; inconclusive means weak or mixed curves; inactive means no such curve, though single readings can be large; an effect the other way counts as inactive or inconclusive.

Assay [1] can be described thus: A CellTox Green Cytotoxicity Assay to monitor cytotoxicity in HepG2 cells - 0 hour (AID 1224882). Further: nearly all actives have a fitted effect of over 35% in size. The essentials: (§1)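 HepG2 cells were seeded together with the CellTox Green dye at 600 cells/well, left 5 h at 37 C/5% CO2, then given compounds in DMSO. Fluorescence from dye bound to dead-cell DNA was read repeatedly over 40 h of treatment at 37 C.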
The nature of assay [2]: A CellTox Green Cytotoxicity Assay to monitor cytotoxicity in HepG2 cells - 32 hour (AID 1224883). Further: nearly all actives have a fitted effect of over 50% in size. Further: potency means the concentration at half of the fitted maximal effect. In outline: as §1
Assay [3] can be described thus: A CellTox Green Cytotoxicity Assay to monitor cytotoxicity in HEK293 cells - 8 hour (AID 1224884). Further: nearly all actives have a fitted effect of over 35% in size. In outline: (§2)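 HEK293 cells premixed with CellTox Green dye were seeded at 600 cells/well and left 5 h at 37 C/5% CO2 before pin transfer of 23 nL compound in DMSO. Fluorescence from dye bound to dead-cell DNA was read during 40 h treatment.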
The nature of assay [4]: qHTS RealTime-Glo MT Cell Viability Assay in HepG2 cells - 16 hour (AID 1224885). Further: nearly all actives have a fitted effect of over 50% in size. The essentials: (§3)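 Cell number in HepG2 cultures estimated from NanoLuc luminescence generated by metabolic reduction of a prosubstrate by living cells. The homogeneous, nonlytic format allowed repeated reads at 0, 8, 16, 24, 32 and 40 h of compound exposure.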
In general terms: qHTS replaces the single test concentration by a dilution series.

Assay [5] in a line: A CellTox Green Cytotoxicity Assay to monitor cytotoxicity in HEK293 cells - 16 hour (AID 1224888). Further: nearly all actives have a fitted effect of over 35% in size. The essentials:
as §2

The nature of assay [6]: qHTS RealTime-Glo MT Cell Viability Assay in HepG2 cells - 0 hour (AID 1224889). Further: nearly all actives have a fitted effect of over 50% in size. Further: potency means the concentration at half of the fitted maximal effect. The essentials: as §3
The nature of assay [7]: qHTS assay to identify small molecule antagonists of the estrogen receptor alpha (ER-alpha) signaling pathway using the BG1 cell line in the presence of 0.1 nM 17-beta-estradiol - cell viability counter screen (AID 1259241). Further: nearly all actives have a fitted effect of over 40% in size. In outline: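 VM7Luc4E2 cells (endogenous full-length ER-alpha, 4xERE-luciferase), cultured 5 days in charcoal-stripped serum, exposed to compounds with 0.1 nM 17beta-estradiol (final) for 22 hr at 37C. Viability read in same wells as live-cell protease fluorescence after 30 min.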

The nature of assay [8]: qHTS assay to identify small molecule antagonists of the androgen receptor (AR) signaling pathway using the MDA cell line in the presence of 0.5 nM R1881 - cell viability counter screen (AID 1259242). Further: nearly all actives have a fitted effect of over 45% in size. The essentials: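 MDA-kb2 cells (human breast carcinoma, stably carrying MMTV-luciferase reporter) were exposed to compounds with 0.5 nM R1881 (final) for 16 hr at 37C, 0% CO2; viability then read as live-cell protease fluorescence (CellTiter-Fluor, 30 min) in the same wells.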

The target in assay [9] is Androgen receptor (Homo sapiens) (UniProt P10275). The assay can be described thus: qHTS assay to identify small molecule antagonists of the androgen receptor (AR) signaling pathway using the MDA cell line in the presence of 0.5 nM R1881 (AID 1259243). Further: nearly all actives have a fitted effect of over 50% in size. The essentials:
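MDA-kb2 human breast carcinoma cells carrying an MMTV-luciferase reporter (AR- and GR-responsive) were plated, rested 5 hr at 37C, dosed with compounds, then stimulated with 0.5 nM R1881 (final) for 16 hr; luminescence was read after ONE-Glo.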

In assay [10] the target is Estrogen receptor (Homo sapiens) (UniProt P03372). Briefly: qHTS assay to identify small molecule antagonists of the estrogen receptor alpha (ER-alpha) signaling pathway using the BG1 cell line in the presence of 0.1 nM 17-beta-estradiol (AID 1259244). Further: nearly all actives have a fitted effect of over 50% in size. The essentials: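 VM7Luc4E2 cells (endogenous full-length ER-alpha, stable 4xERE-luciferase) were grown 5 days in phenol red-free medium with charcoal-stripped FBS, then exposed 22 h at 37C to compounds plus 0.1 nM (final) 17beta-estradiol; ONE-Glo luminescence read-out.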
Chain of Estrogen receptor (Homo sapiens) (P03372 whole entry, looked up): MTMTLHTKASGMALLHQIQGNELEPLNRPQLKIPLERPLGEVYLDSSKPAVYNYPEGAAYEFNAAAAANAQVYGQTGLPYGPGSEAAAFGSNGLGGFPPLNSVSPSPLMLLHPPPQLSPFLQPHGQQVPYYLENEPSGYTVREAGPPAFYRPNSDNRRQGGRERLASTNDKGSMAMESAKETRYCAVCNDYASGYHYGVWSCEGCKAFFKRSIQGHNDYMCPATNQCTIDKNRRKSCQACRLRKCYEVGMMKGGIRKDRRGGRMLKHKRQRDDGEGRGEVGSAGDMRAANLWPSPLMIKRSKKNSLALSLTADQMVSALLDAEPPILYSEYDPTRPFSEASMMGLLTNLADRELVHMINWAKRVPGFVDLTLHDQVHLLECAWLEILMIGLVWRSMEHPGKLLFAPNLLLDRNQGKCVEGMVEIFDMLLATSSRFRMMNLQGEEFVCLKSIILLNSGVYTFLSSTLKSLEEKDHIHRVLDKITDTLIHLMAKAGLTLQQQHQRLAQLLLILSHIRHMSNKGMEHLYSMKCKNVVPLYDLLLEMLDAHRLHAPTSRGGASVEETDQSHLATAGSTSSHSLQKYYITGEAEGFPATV

Assay [11] is described as follows: qHTS assay to identify small molecule HDAC inhibitors (AID 1259364). Further: top concentration of the series differs between compounds; nearly all actives have a fitted effect of over 45% in size. The essentials:
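Wild-type HCT-116 cells were plated overnight, exposed to compounds for 2 h at 37 °C, then given HDAC-Glo class I/II luminogenic reagent for 30 min at room temperature before luminescence was read.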

Assay [12] can be described thus: qHTS assay to identify small molecule HDAC inhibitors - cell viability counter screen (AID 1259365). The essentials: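 Wild-type HCT-116 cells, 1,500/well, cultured overnight, then compound-treated 2 h at 37 C. Viability measured as ATP luminescence with CellTiter-Glo after 30 min at room temperature.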
Assay [13] in a line: qHTS assay to identify small molecule agonists of the sonic hedgehog signaling (Shh) pathway - cell viability counter screen (AID 1259366). Further: nearly all actives have a fitted effect of over 50% in size. Further: potency means the concentration at half of the fitted maximal effect. In outline:
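NIH/3T3-derived Gli1-Luc reporter cells, 2,000 per well, received compound after 4 h and were treated about 23 h at 37C. Viability measured in the same wells by CellTiter-Fluor fluorescence after 1 h.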

Assay [14] in a line: qHTS assay to identify small molecule antagonists of the sonic hedgehog signaling (Shh) pathway - cell viability counter screen (AID 1259367). Further: nearly all actives have a fitted effect of over 55% in size. Further: potency means the concentration at half of the fitted maximal effect. In outline: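 Using CellTiter-Fluor, viability of Gli1-Luc reporter 3T3 cells is read by fluorescence in the wells used for the Shh luciferase assay. Treatment lasts 23 hr with conditioned medium, then reagent 1 hr at 37C.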
Assay [15] in a line: qHTS assay to identify small molecule agonists of the sonic hedgehog signaling (Shh) pathway (AID 1259368; calls by dose curve; further: series mostly up to about 92 µM; nearly all actives have a fitted effect of over 15% in size). In outline:
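NIH/3T3-derived 3T3Gli1-Luc cells carrying a stably integrated Gli1 response element–firefly luciferase reporter were plated, left 4 hr at 37 C, then given compounds in DMSO for 24 hr. Luminescence was read 30 min after adding luciferase reagent.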

Assay [16] in a line: qHTS assay to identify small molecule antagonists of the sonic hedgehog signaling (Shh) pathway (AID 1259369; calls by dose curve; further: nearly all actives have a fitted effect of over 45% in size; further: potency means the concentration at half of the fitted maximal effect). In outline: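 NIH/3T3-derived 3T3Gli1-Luc cells with stably integrated Gli1-Luc reporter were preincubated 4hr at 37 C, then given compounds in DMSO plus Shh conditioned medium and incubated 24hr. Firefly luciferase luminescence read after 30min reagent at room temperature.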

Assay [17] in a line: A CellTox Green Cytotoxicity Assay to monitor cytotoxicity in HepG2 cells - 8 hour (AID 1224890). Further: nearly all actives have a fitted effect of over 45% in size. The essentials: as §1
Assay [18] is described as follows: qHTS RealTime-Glo MT Cell Viability Assay in HEK293 cells - 24 hour (AID 1224886). Further: nearly all actives have a fitted effect of over 50% in size. Further: potency means the concentration at half of the fitted maximal effect. The essentials:
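Homogeneous bioluminescent viability format in HEK293 cells (600 cells/well). Following 5 h at 37 C/5% CO2, 23 nL compound was pintooled; the signal was measured repeatedly during 40 h incubation.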

A short description of assay [19]: qHTS RealTime-Glo MT Cell Viability Assay in HEK293 cells - 8 hour (AID 1224887). The essentials:
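HEK293 cells mixed with RealTime-Glo reagents (NanoLuc plus cell-permeant prosubstrate) at 600 cells/well, preincubated 5 h at 37 C/5% CO2, then given 23 nL compound in DMSO. Nonlytic luminescence from viable cells was read at 0, 8, 16, 24, 32 and 40 h.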

Assay [20] is described as follows: qHTS assay to identify small molecule phospholipidosis (PLD) inducers (AID 1259344; active means well fitted curve in the direction sought with a large enough effect; an effect the other way counts as inactive or inconclusive). In outline: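 Fluorescent phospholipid staining (LipidTOX Red) measured by automated microscopy in fixed HepG2 cells after 24 h treatment; nuclei counterstained with Hoechst 33342; amiodarone as reference inducer.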

Chain of Androgen receptor (Homo sapiens) (P10275 whole entry, looked up): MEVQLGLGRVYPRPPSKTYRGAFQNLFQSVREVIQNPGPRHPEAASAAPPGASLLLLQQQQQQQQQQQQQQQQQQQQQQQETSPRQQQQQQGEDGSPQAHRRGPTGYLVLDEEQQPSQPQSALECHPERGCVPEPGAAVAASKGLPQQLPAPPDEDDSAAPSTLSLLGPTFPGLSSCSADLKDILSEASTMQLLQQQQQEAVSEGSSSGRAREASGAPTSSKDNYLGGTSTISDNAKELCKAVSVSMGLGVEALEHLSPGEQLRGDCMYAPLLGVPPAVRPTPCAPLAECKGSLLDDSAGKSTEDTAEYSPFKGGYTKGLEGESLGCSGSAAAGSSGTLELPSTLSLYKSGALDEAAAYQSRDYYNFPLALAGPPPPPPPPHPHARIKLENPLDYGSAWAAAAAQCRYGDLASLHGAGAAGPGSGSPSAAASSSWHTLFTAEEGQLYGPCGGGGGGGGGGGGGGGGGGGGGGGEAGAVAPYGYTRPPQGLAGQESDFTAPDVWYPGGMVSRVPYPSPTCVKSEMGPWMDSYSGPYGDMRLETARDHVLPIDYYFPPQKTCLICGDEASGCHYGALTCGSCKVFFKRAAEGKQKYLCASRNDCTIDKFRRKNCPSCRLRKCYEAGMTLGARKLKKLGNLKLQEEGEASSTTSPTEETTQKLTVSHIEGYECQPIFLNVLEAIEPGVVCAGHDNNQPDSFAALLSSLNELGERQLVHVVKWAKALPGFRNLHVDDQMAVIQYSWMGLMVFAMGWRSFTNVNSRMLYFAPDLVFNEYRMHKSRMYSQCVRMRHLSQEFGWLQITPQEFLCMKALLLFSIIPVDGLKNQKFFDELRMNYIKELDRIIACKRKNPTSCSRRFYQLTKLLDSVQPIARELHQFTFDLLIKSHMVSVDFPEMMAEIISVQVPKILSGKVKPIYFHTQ

For the molecule `CCCCCCc1ccc(N)cc1`, the Potency result in assay [1], in [3], in assay [4], in assay [5], in assay [6] and in [7] was “inactive” each time. Besides, the Potency entry in assay [8], in [9], in assay [10], in assay [11], in assay [13] and in assay [14] was “inactive” throughout. The Potency result in assay [16] was “inactive”. In assay [2], the Potency was 49 µM (active). Further, the outcome in assay [12] and in [15] was inactive.
Consider `CC(=O)[C@@]1(O)CC[C@H]2[C@@H]3C[C@H](C)C4=CC(=O)CC[C@]4(C)[C@H]3CC[C@@]21C`, for which the Potency result in assay [1], in assay [2], in assay [3], in [4], in assay [5] and in [17] was “inactive” in each case. The Potency result in assay [7], in [8], in assay [10], in [11], in assay [13] and in assay [14] was “inactive” each time. The Potency in assay [6] was 1.51 µM (active). In addition, the call in assay [12] and in assay [15] was inactive.
As to `CC(C)c1ccc2c(C(C)C)cc(C(C)C)c(S(=O)(=O)O)c2c1`, the Potency entry in [1], in assay [2], in assay [3], in assay [18], in [19] and in assay [5] was “inactive” in each case. The Potency result in assay [6], in [17], in assay [7], in assay [8], in [9] and in assay [10] was “inactive” each time. Besides, the Potency entry in [11], in assay [13] and in assay [16] was “inactive” in each case. Further, the molecule was called inactive in assay [12] and in [15].
As for `CCCCCc1ccc(N)cc1`, the Potency entry in [1], in assay [3], in [4], in assay [5], in assay [6] and in assay [7] was “inactive” in each case. Also, the Potency entry in assay [8], in assay [10], in [11], in [13], in assay [14] and in assay [16] was “inactive” in each case. Further, the Potency in assay [2] is 49 µM (active). In addition, the molecule was classed as inactive in [12] and in [15].
For `CC(=O)CC(=O)c1ccccc1`, the Potency result in assay [1], in assay [2], in assay [3], in [4], in [19] and in [5] was “inactive” each time. Further, the Potency result in [6], in assay [17], in [7], in [8], in assay [10] and in [11] was “inactive” in each case. Moreover, the Potency entry in assay [14] was “inactive”. Further, the outcome in [12] and in assay [15] was inactive.
With `O=C1c2cccc(O)c2C(=O)c2c(O)cc(CO)cc21`, the Potency entry in [1], in assay [2], in [3], in assay [4], in [5] and in assay [6] was “inactive” throughout. Also, the Potency result in assay [17], in assay [7], in assay [8], in [10], in [11] and in [13] was “inactive” each time. The Potency result in [14] and in assay [16] was “inactive” throughout. For the same molecule, the molecule was called inactive in [12] and in assay [15].
With `C=CCCCCCC`, the Potency entry in [1], in assay [2], in assay [3], in assay [18], in assay [19] and in assay [5] was “inactive” throughout. The Potency entry in assay [6], in [17], in assay [7], in assay [8], in assay [11] and in [13] was “inactive” in each case. Besides, the Potency entry in assay [14] is “inactive”. Also, the molecule was called inactive in [12] and in assay [15]. Besides, the Potency in assay [16] was 58.9 µM (active).
For the molecule `C=CC(=O)OCC(C)OCC(C)OCC(C)OC(=O)C=C` (stereo not drawn), the Potency result in assay [1], in [3], in assay [19], in [5], in [6] and in [17] was “inactive” in each case. For the same molecule, the Potency entry in [7], in assay [8], in [10] and in [11] was “inactive” each time. Also, the Potency in assay [2] was 54.9 µM (active); in [18], 43.6 µM (active); in [13], 24.3 µM (active); in [14] it was 48.6 µM (active); in assay [16], 9.69 µM (active). The molecule was called inactive in assay [12] and in assay [15].
As to `CN1CCC[C@@H]1c1cccnc1`, the Potency result in assay [1], in assay [2], in [3], in [4], in assay [19] and in [5] was “inactive” in each case. Also, the Potency entry in [6], in assay [7], in assay [8], in assay [20], in assay [11] and in [13] was “inactive” each time. In addition, the Potency entry in [14] and in assay [16] was “inactive” in each case. The result in assay [12] and in assay [15] was inactive.
